PubChem BioAssay (NCI)
About 83,000 compounds went through this panel and 20% of them were active in at least one assay; those are over-represented in the sample as a whole.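 Note: values are percent growth. 100 is the growth of untreated cells, values between 100 and 0 indicate rising inhibition; between -100 and 0 indicates cell death.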 Activity calls are given as the source filed them. Rule for the calls: active = growth percent below 10; inactive = the rest.

Each molecule was assayed on SK-OV-3 ovarian (assay: NCI-60 one-dose screen, 48 h (100 = growth as untreated, 0 = no growth, -100 = all killed)). Conditions: 10 µM unless noted.
In the case of Cn1c(=O)cc2c3c(c(NCCCO)ccc31)C(=O)c1ccccc1-2, the growth is reported as 51.6% (inactive).
In the case of O=C(OC(CO)C(=O)NC12CC3CC(CC(C3)C1)C2)c1ccc(Cl)cc1 (centres undefined), the growth is reported as 107% (inactive).
In the case of N#Cc1nc(-c2ccc(F)cc2)oc1S(=O)(=O)N1CCCCC1, the growth is reported as 104% (inactive).
With COC1/C=C/OC2(C)Oc3c(C)c(O)c4c(O)c(c(/C=N/Nc5ccc([N+](=O)[O-])cc5[N+](=O)[O-])c(O)c4c3C2=O)NC(=O)C(C)=C/C=C/C(C)C(O)C(C)C(O)C(C)C(OC(C)=O)C1C (centres undefined) the growth was 112% (inactive).
O=C1c2c(c3c4ccccc4[nH]c3c3ccc4ccccc4c23)C(=O)N1CCN1CCOCC1 was tested, and the growth was 81.2% (inactive).
With NC(=O)c1cc(I)ccc1NC(=O)/C=C/c1ccccc1 the growth was 69.8% (inactive).
COC(=O)c1c2c(c(C)[n+]([O-])c1C)C(=O)C(NCc1cccc(OC)c1)=CC2=O was tested, and the growth was 89.6% (inactive).
COc1ccc(CNc2c3ccccc3nc3ccccc23)cc1 was tested, and the growth was 53.8% (inactive).
In the case of N=C(N)c1ccc(-c2ccc(-c3ccc(Cl)c(Cl)c3)s2)nc1, the growth is reported as 86.6% (inactive).
With Nc1c(C(=O)Nc2ccccc2F)sc2nc3c(cc12)CCCC3 the growth was 26.6% (inactive).
With Cc1ccc2c(n1)C(=O)C(Br)=C(C1CCCC1)C2=O the growth was 88.7% (inactive).
With N#CC1=C(N)Oc2c(sc3c(Br)cccc23)C1c1ccc(Cl)cc1 (centres undefined) the growth was 27.1% (inactive).
With COc1ccc(/C=C(\C#N)n2nnc3cc(F)c(F)cc32)cc1 the growth was 69.6% (inactive).
For COc1cc(NS(=O)(=O)c2ccc(-c3cnc(C4CC4)o3)cc2)ccc1F, the growth was 47.4% (inactive).
